Among the data in PubChem BioAssay (EPA / NIEHS) are outcome and AC50 values, retold here.

Results filed as inconclusive are left out. Activity calls are given as the source filed them. How the source made its calls: active means hit-call score of the fitted dose curve at least 0.9, where 1 is the maximum; inconclusive means response in the unintended direction; inactive means score below 0.9.

For orientation: AC50 means the concentration at which the activity in the assay is half-maximal.

Read-out in this assay: HMG-CoA synthase (HMGCS2), HMGCS2 (gene 3158)
Description: CLD_HMGCS2_6hr: CellzDirect (CLD) Gene Expression Assay for HMG-CoA synthase (HMGCS2) at 6 hours (AID 2283682).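 Further: actives raise HMGCS2 transcript above the 0.2% DMSO vehicle baseline.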 As to the method: CLD_6hr is a cell-based, multiplexed-readout assay that uses hepatocyte, a human liver primary cell, with measurements taken at 6 hours after chemical dosing in a 96-well plate.CLD_HMGCS2_6hr is one of 16 assay component(s) measured or calculated from the CLD_6hr assay. It is designed to make measurements of mRNA induction, a form of inducible reporter, as detected with chemiluminescence signals by Quantitative Nuclease Protection Assay (qNPA) technology.Data from the assay component CLD_HMGCS2_6hr was analyzed at the endpoint, CLD_HMGCS2_6hr, in the positive analysis fitting direction relative to DMSO as the negative control and baseline of activity. Using a type of inducible reporter, gain-of-signal activity can be used to understand changes in the reporter gene as they relate to the gene HMGCS2. Furthermore, this assay endpoint can be referred to as a primary readout. To generalize the intended target to other relatable targets, this assay endpoint is annotated to the lyase intended target family, where subfamily is HMG-CoA synthase.
Human hepatocyte cultures were treated daily for two consecutive days with fresh dosing solutions containing appropriate concentrations of the 320 ToxCast chemicals (chemical identities were blinded to CellzDirect and other ToxCast collaborators), vehicle control (0.2% DMSO), and positive control inducers as summarized in Table 1. Due to the large number of treatment groups and chemicals examined, the ToxCast chemicals were divided into two groups (spanning two independent cultures of hepatocytes from separate donor preparations (Hu778: ToxCast plates 1 and 2; Hu776: ToxCast plates 3 and 4). Each preparation of human hepatocyte cultures was treated with respective vehicle control, medium only control, set of six positive controls/reference chemicals for the five hepatic receptor pathways, and a subset of eight of the ToxCast chemicals (indoxacarb, pyrithiobac-sodium, norflurazon, cyhalofop-butyl, methomyl, thiram, acetochlor, and propiconazole). These replicate data, coupled with internal replicates designed within the blinded ToxCast chemical library, provided additional data to evaluate interindividual differences between hepatocyte preparations and their potential impact on chemical profiles.Cell morphology and integrity were evaluated using phase-contrast microscopy as an indicator of hepatocyte cell health (Tyson & Green, 1987). Cultures for each treatment group (i.e., media, vehicle [0.2% DMSO], positive control inducers [multiple concentrations], and the ToxCast chemicals [multiple concentrations]) were observed and cell morphology was assessed relative to vehicle control cultures at each harvest time point (0, 6, 24, or 48 h). […] Images were evaluated at the conclusion of the study to assess changes in cell integrity and account for the effects of chemical exposure on uncharacteristic changes in concentration-dependent gene expression profiles. The results from these determinations of apparent cytotoxicity were annotated (yes/no) alongside the corresponding qNPA data for reference.At the conclusion of each treatment period, hepatocyte cultures (96-well) were washed with 1 volume of HBSS, lysed by addition of 25 ul ArrayPlate lysis buffer (HTG, Tucson, AZ), and 70 ul/well of Denaturation Oil, denatured by incubation at 95C for 10 min, and frozen at approximately -70C until analysis by nuclease protection assay (qNPA) (Roberts et al., 2007). For qNPA analysis, cell lysates were thawed at 50C for approximately 30 min, qNPA probes were added, and samples were incubated at 95C for 10 min to begin the detection process by denaturing the target RNA, dissociating the duplexes and secondary structure hybridization. At the conclusion of the hybridization period, S1 nuclease reagent was added to each sample to digest all nonprotected nucleotides at 50C for 60-90 min. […]
As for `CCOC(=O)C(C)Oc1ccc(Oc2nc3ccc(Cl)cc3o2)cc1` (stereo not given), the molecule was classed as inactive.
Still for that read-out and setting: then `CCCCOC(=O)C(C)Oc1ccc(Oc2ccc(C(F)(F)F)cn2)cc1` (stereo not given), with “inactive”.
Regarding `CC(C)(C)[C@@H](O)[C@@H](Cc1ccc(Cl)cc1)n1cncn1`, the AC50 was 1.9 µM (active).
Take `O=C(O)C1(C(=O)Nc2ccc(Cl)cc2Cl)CC1`: the molecule was classed as inactive.
In the case of `c1ccc(Nc2ccccc2)cc1`, the outcome was inactive.
Still for that read-out and setting: then `CCOC(=O)COc1cc(-n2ncc(C(F)(F)F)c(C)c2=O)c(F)cc1Cl`, with “inactive”.
`CCC(C)OC(=O)N1CCCCC1CCO` (stereo not given): the call was inactive.
The same measure, in the same setting: next, `C#CCOC(=O)[C@@H](C)Oc1ccc(Oc2ncc(Cl)cc2F)cc1`: “inactive”.
Turning to `N#CSCSc1nc2ccccc2s1`, the AC50 was 7.13 µM (active).
In the case of `CN(C)C(=O)Nc1ccc(Cl)c(Cl)c1`, the outcome was inactive.
Same read-out and setting: next, `CSC(=O)c1cccc2nnsc12`: “inactive”.
Same read-out and setting: next, `COc1c(Cl)ccc(Cl)c1C(=O)O`: “inactive”; `COC(=O)c1c(Cl)nn(C)c1S(=O)(=O)NC(=O)Nc1nc(OC)cc(OC)n1`: “inactive”; `COC(=O)c1ccccc1C(=O)O`: “inactive”.
The same measure, in the same setting: then `CCCOC(=O)c1ccc(C(=O)OCCC)nc1`, with “inactive”; and `COC(=O)c1ccc(I)cc1S(=O)(=O)NC(=O)Nc1nc(C)nc(OC)n1`, with “inactive”; and `S=C([S-])NCCNC(=S)[S-].[Mn+2]`, with “inactive”.
Consider `Oc1ccc(C(c2ccc(O)cc2)C(Cl)(Cl)Cl)cc1`, for which the molecule was classed as inactive.
Take `CC(C)(c1ccc(O)cc1)c1ccc(O)cc1`: the molecule was called inactive.
The same measure, in the same setting: then `CCCCOC(=O)[C@@H](C)Oc1ccc(Oc2ccc(C(F)(F)F)cn2)cc1`, with “inactive”.
On the same count and under the same terms, next, `CC1(C)C(C=C(Cl)Cl)C1C(=O)OCc1cccc(Oc2ccccc2)c1` (stereo not given): “inactive”.
As to `CCC(O)=C1C(=O)CC(C(=O)O)CC1=O` (stereo not given), the molecule was classed as inactive.
`C=CCOC(Cn1ccnc1)c1ccc(Cl)cc1Cl` (stereo not given): the molecule was classed as inactive.
On the same count and under the same terms, then `CCN(CC)C(=O)c1cccc(C)c1`, with “inactive”.
Still for that read-out and setting: then `CCCCC(CC)COC(=O)c1ccccc1C(=O)O` (stereo not given), with “inactive”.
